This is an account of results in ChEMBL document CHEMBL4888484, “Replenishing the malaria drug discovery pipeline: Screening and hit evaluation of the MMV Hit Generation Library 1 (HGL1) against asexual blood stage Plasmodium falciparum ,using a nano luciferase reporter read-out” (2022).

Out of some 4,800 compounds screened, about 410 (8.5%) showed an effect of 50% or more. Many of the other results were omitted from the sample, so strong results are more common in it than they were.

In the experiment the test system is Plasmodium falciparum. The experiment can be described thus: Confirmatory screen in NF54 pLDH assay, in single point, at 2uM, 72h. The format is functional, Erythrocyte. The following applies: timepoint 72 hour.
With `Cc1c(NC(=O)N2CCC(C)C(n3ccnc3)C2)cccc1N(C)C` (stereo unspecified), the “% Inhibition” value is 7%. The result for `Cc1ncsc1C(=O)N1CCC2(CCCCC2)C1` reads -22%. Then `Cc1nnc(CNC(=O)Nc2cccc3c4c(oc23)CCCC4)o1`, with 72%; and `CC(C)(C)c1ccc(C(=O)N[C@H]2CCCC[C@@H]2NC(=O)c2ccc(C(C)(C)C)cc2)cc1`, with 2%; and `Cc1ccccc1S(=O)(=O)N1CCN(c2c(C)n(-c3ccccc3)c(=O)n(CC(C)C)c2=O)CC1`, with 14%. `Cc1c(C(=O)N2CC[C@H](CC(C)(C)C)C2(C)C)nnn1-c1cnn(C)c1`: the “% Inhibition” value came out at -9%. Then `O=c1c2ccccc2nc2cc(-c3ccc(O)cc3)c(-c3ccccc3)nn12`, with 28%; and `COc1ccc2c(/C=C/c3cc[n+](C)cc3)cn(Cc3ccccc3)c2c1`, with 62%; and `COc1ccc2c(c1)CN(Cc1ccccc1Cl)CC[C@H]1COC(=O)N21`, with -1%. On to `Cc1cc(CN(C)c2cc(C3CC3)nc(N(C)Cc3cc(C)on3)n2)no1`, for which the “% Inhibition” value is -11%. The result for `O=C(C[C@@H]1NC(=O)c2ccccc2NC1=O)NCc1ccc(Cl)cc1Cl` reads -6%; that for `c1ccc2cc(-c3ccc4ccccc4n3)ccc2c1`, 16%; that for `CNCc1cc(OC)c(OC)cc1Cl`, 11%. The result for `O=C(c1cc(-c2ccncc2)on1)N1CCOC2(CCCCCC2)C1` reads 8%.

As for `COc1ccc(-c2c(C(F)(F)F)n[nH]c2-c2ccc(OCc3ccccc3F)cc2O)cc1`, the “% Inhibition” value turned out to be 91%. Then `CCCCn1c(N)c(N(Cc2ccccc2OC)C(=O)c2ccoc2C)c(=O)[nH]c1=O`, with -22%; and `O=C(Cn1cnc2nc(N3CCCCC3)sc2c1=O)Nc1cc(Cl)cc(Cl)c1`, with 1%; and `Cc1ccc2c(c1)CCCN2S(=O)(=O)c1ccc2ccccc2c1`, with -7%.

With `COc1ccc(C(=O)n2nc(Nc3ccccc3Cl)cc2Nc2ccccc2Cl)cc1`, the “% Inhibition” value was 12%. Then `CC(C)(C)C1CC(NC(=O)C2CC=CC2)CCO1` (stereo unspecified), with -1%; and `O=C1OCc2cc(NC(=O)[C@@H]3COc4ccccc4O3)ccc21`, with 10%. Turning to `Cc1cc(C(=O)NCc2nc3ccccc3s2)c(C)o1`, the “% Inhibition” value is listed as 7%. Turning to `Cc1cc(C)n(S(=O)(=O)c2cccc3cccnc23)n1`, the “% Inhibition” value is reported as -10%. Then `O=C(Nc1[nH]c(=O)ncc1F)c1cccc2ccccc12`, with 72%; and `CC[C@](C)(NCC#Cc1ccc(C(F)(F)F)cc1)C(N)=O`, with 5%.

For `CCCn1c(C)cnc1C1CN(S(=O)(=O)c2cc(Cl)ccc2Cl)C1`, the “% Inhibition” value turned out to be 6%. For the molecule `Cc1cccc(NC(=O)Cn2ccc(C(=O)Nc3cccc(C)c3C)n2)c1C`, the “% Inhibition” value was -11%. Consider `Cc1cccc(NC(=O)CC(C)(C)CC(=O)O)c1C`, for which the “% Inhibition” value is recorded as 13%. Then `COc1ccc(CCc2nc(NC(=O)c3[nH]nc4c3CCC4)n[nH]2)cc1`, with -15%; and `COC1CCCCC1NC(=O)c1ccc(-c2noc(C(F)(F)F)n2)cc1` (stereo unspecified), with 8%. The result for `CCOc1cc(C(=O)Nc2ccc3nc4c(c(Nc5ccc(OC)c(OC)c5)c3c2)CCCC4)cc(OCC)c1OCC` reads 103%; that for `COc1ccccc1Cc1nnc2n1CCCC2`, 8%. The result for `CC(C)N1CCN(C(=O)CN2N=C(c3nc(-c4ccccc4)no3)CCC2=O)CC1` reads 2%; that for `CC(=O)NC1CN(C(=O)Nc2ccc(C(C)C)c(F)c2)C1`, -11%; that for `Cc1ccc(CNc2ccc(S(C)(=O)=O)cc2)c(=O)n1C`, -9%. For `Cc1cc(N(C)CCC2CC2)nc([C@H](C)N(C)CCC2CC2)n1`, the “% Inhibition” value is on record as 61%. Then `CC[N+](C)(CC)CCOc1cc(C)c2ccccc2n1`, with 40%.

With `CCC(CC)C(=O)Nc1cccc(Cl)c1C`, the “% Inhibition” value was 4%. The result for `COc1ccc(OCC(=O)Nc2ccc(N3CCn4c(nc5cc(Cl)ccc54)C3)cc2OC)cc1` reads -5%; that for `COc1ccc(CC(=O)NCCOCCO)cc1`, 8%. In the case of `N#Cc1c(NC(=O)Nc2cn3ccccc3c2C#N)cn2ccccc12`, the “% Inhibition” value is 35%. The result for `CCOC(=O)COc1cc(N)c(F)cc1Cl` reads -9%. The result for `Cc1c(CN(C)C(=O)Cn2ncc(Br)c2C)cnn1C` reads 4%; that for `C[C@H]1CN(Cc2ccccc2)CC2(CCN(C(=O)N(C)C)CC2)O1`, 10%; that for `COCCCNC(=O)c1cncc(Br)c1`, -2%. The result for `CN(C(=O)C1CC=CC1)c1ccc(NC(=O)C2CC=CC2)cc1Cl` reads -13%.

With `CCOC(=O)Oc1c(OC)cc(C(=O)Nc2ccc3c(c2)sc(=O)n3C)cc1OC`, the “% Inhibition” value is 15%.

In the case of `CC(NCC(O)Cn1c(-c2ccccc2)c(-c2ccccc2)c2ccc3ccccc3c21)c1ccccc1` (stereo unspecified), the “% Inhibition” value turned out to be 86%. As for `C[C@H](N)c1ccc(Nc2ncc3cc(-c4ccncc4)ccc3n2)cc1`, the “% Inhibition” value is recorded as 101%.

For `O=C(NC1CC1C1CCCCC1)N1CCS(=O)(=O)CC1` (stereo unspecified), the “% Inhibition” value was -4%. For `Cc1cc(N2C[C@H]3CC[C@@H](C2)[C@H]3N(C)C)nc(Nc2cccc(O)c2)n1`, the “% Inhibition” value was determined as 86%.

As for `Cc1nc(CNS(=O)(=O)Cc2ccc(F)c(Cl)c2)sc1C`, the “% Inhibition” value is recorded as 3%. On to `c1ccc(Nc2nc(-c3ccccc3)cc(-c3ccccc3)n2)cc1`, for which the “% Inhibition” value is listed as 5%.

As for `CCc1ccccc1Nc1nc(C)c(C(=O)NCc2cccnc2)s1`, the “% Inhibition” value was -22%.

Consider `O=S(=O)(Nc1cccc2cccnc12)c1cccs1`, for which the “% Inhibition” value is on record as 64%. The result for `COc1ccc2[nH]c3c(c2c1)CC(C(=O)O)NC3c1ccc(OC)c(CN2CCN(c3ccccc3F)CC2)c1` (stereo unspecified) reads 72%; that for `O[C@H]1Cc2ccccc2[C@H]1Nc1nc(-c2ccccn2)nc2c1CCNC2`, -7%. The result for `Cc1cc2nc(C(=O)NC3CCN(Cc4ccccc4)CC3)c(=O)n(C)c2cc1C` reads -6%; that for `O=S1(=O)N=C(NC[C@@H](O)Cc2ccccc2)c2ccccc21`, 7%; that for `COc1ncnc2c1CN(C(=O)c1cc3c(s1)CC[C@H](C)C3)CC2`, 13%. As for `CC1CCCCC1OCCN1CCOCC1C(N)=O` (stereo unspecified), the “% Inhibition” value is reported as 7%. With `Cc1cc(C(=O)N[C@H]2CCS(=O)(=O)C2)nc(N(C)C)n1`, the “% Inhibition” value was 2%. Then `Cc1noc(C)c1CN1CCNC(=O)CC1`, with -14%; and `Cc1cc(C)cc(NC(=O)Cc2nnc3ccc(C(=O)Nc4ccccc4)cn23)c1`, with 8%; and `Cc1cnccc1NCCNC1CCN(c2ccc(Cl)cc2)CC1`, with 96%.

On to `Cc1cccnc1NC(=O)OC(C)(C)C`, for which the “% Inhibition” value worked out at 10%.
